HP1b chromo inh: HP1-beta chromodomain-methylated histone interaction inhibition; AID 540317; AlphaScreen HP1-beta / biotin-H3K9me3 peptide binding; actives 0.56% (n = 390,000); Potency, µM (top dose mostly 114 µM), without a hit: at the top dose activity change, negative = inhibition, most hits filed as inhibitors; P83916; further: potency means the concentration at half of the fitted maximal effect; nearly all actives have a fitted effect of over 70% in size
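AlphaScreen: HP1-beta (50 nM) preformed 30 min with biotin-H3(1-18)K9me3 peptide (50 nM) in PBS pH 7.4, 0.01% Tween-20. Compound added for 30 min at RT, then streptavidin donor/nickel chelate acceptor beads (10 ug/mL) for 30 min.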
BAZ2B inh: BAZ2B (human) inhibition; AlphaScreen BAZ2B-H3K14Ac peptide displacement; Potency, µM (series often up to 114 µM), for inactives: at the top dose activity change, negative = inhibition, usual class: inhibitors; AID 504333; actives 4.4% (n = 360,000); Q9UIF8; further: potency means the concentration at half of the fitted maximal effect; on the % scale 0 is the no-effect control and ±100 the full control effect; nearly all actives have a fitted effect of over 60% in size
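BAZ2B 50 nM plus b-H3(5-23)K14Ac 50 nM, PBS pH 7.4/0.01% Tween-20, 30 min RT; compound added (max 110 uM), 30 min RT; streptavidin donor/Ni-chelate acceptor beads 10 ug/mL final, 20 min dark; AlphaScreen read.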
TDP1 inh: inhibitors of human tyrosyl-DNA phosphodiesterase TDP1 | Q9NUW8 | recombinant TDP1, AlphaScreen DNA substrate cleavage | Potency, µM (top dose mostly 130 µM), for the others: at the highest dose activity change, negative = inhibition, actives largely listed as inhibitors | actives 0.28% (n = 350,000) | AID 485290; further: potency means the concentration at half of the fitted maximal effect; on the % scale 0 is the no-effect control and ±100 the full control effect; nearly all actives have a fitted effect of over 40% in size
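Here, a 5' biotin and 3' phosphotyrosine-FITC DNA oligonucleotide reports Tdp1 activity: intact substrate bridges AlphaScreen beads, while cleavage leaves a 3' phosphate and drops signal. All incubations at room temperature.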
JMJD2A Tudor: JMJD2A Tudor domain (human) inhibition | O75164 | AlphaScreen JMJD2A-Tudor / H3K4me3 peptide binding | Potency, µM (doses to about 114 µM), for inactives: at the highest dose activity change, negative = inhibition, hits mostly inhibitors | actives 4.4% (n = 390,000) | AID 504339; further: potency means the concentration at half of the fitted maximal effect; on the % scale 0 is the no-effect control and ±100 the full control effect; nearly all actives have a fitted effect of over 50% in size
Target sequence (O75164 whole entry, looked up, the tested form may be a part): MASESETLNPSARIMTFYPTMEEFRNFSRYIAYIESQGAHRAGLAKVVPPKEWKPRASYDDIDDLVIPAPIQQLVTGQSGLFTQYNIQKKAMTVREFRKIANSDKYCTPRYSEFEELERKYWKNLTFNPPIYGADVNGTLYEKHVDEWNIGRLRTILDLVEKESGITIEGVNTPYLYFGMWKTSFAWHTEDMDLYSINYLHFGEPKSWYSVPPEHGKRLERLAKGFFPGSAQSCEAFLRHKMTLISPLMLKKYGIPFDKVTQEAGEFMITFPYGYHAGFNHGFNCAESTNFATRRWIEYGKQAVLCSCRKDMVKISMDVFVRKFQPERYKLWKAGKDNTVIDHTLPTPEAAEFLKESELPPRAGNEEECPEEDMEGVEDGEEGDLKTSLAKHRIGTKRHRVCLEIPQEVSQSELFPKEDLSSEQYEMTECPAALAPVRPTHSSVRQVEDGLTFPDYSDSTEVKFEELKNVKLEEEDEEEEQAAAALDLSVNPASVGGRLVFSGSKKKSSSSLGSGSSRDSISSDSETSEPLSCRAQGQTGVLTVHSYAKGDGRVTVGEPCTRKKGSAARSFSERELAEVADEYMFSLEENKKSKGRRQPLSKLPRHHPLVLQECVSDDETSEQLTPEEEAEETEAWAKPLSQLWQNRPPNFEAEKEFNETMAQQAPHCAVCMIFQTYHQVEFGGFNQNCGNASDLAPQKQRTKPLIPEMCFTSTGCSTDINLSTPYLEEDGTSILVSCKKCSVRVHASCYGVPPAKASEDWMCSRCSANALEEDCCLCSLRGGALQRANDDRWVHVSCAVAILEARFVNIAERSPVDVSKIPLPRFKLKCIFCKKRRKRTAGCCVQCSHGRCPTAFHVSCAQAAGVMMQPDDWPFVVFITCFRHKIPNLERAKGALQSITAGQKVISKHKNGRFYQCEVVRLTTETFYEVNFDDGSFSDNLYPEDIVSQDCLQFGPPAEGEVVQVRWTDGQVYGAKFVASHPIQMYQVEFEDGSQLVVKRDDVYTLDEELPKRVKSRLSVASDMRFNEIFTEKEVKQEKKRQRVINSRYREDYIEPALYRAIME
CtBP-E1A blk: CtBP/E1A binding inhibition; AlphaScreen GST-E1A/His-CtBP binding, 1536-well; hits give low values; actives 0.49% (n = 340,000); activity change, % (concentration not given with the values); in the data active means activity change below about -65%; inconclusive means mostly about -30% to -63%; further: on the % scale 0 is the no-effect control and ±100 the full control effect
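In 5 uL wells, 23 nL compound meets equimolar GST-E1A and His-CtBP (5X stock 125 nM each) for 2 h, 37 °C. Beads (5X, 50 ug/mL) then 1 h, 37 °C, dark.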
Six1-Eya2 inh: Six1/Eya2 interaction inhibition. AlphaScreen GST-Six1/His-Eya2 binding, biochemical; hits give low values. activity change, % (no concentration beside the values). actives 0.56% (n = 360,000); in the data active means activity change below about -65%; inconclusive means mostly about -30% to -63%; further: on the % scale 0 is the no-effect control and ±100 the full control effect
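GST-Six1 + His-Eya2 (5X stock: 250/500 nM); Tris pH 8.0, 300 mM NaCl, 0.05% BSA, 0.02% Tween 20; GSH donor/Ni acceptor beads; 1 h 37 °C dark; AlphaScreen readout.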
The depositor's hits bear a star; ? = inconclusive; nt = not tested or not shown; [ ] = dose if it differs, or a comment. Hits are enriched below; roughly 5.3% of the tested compounds scored in any of these assays. Unless noted, the call rests on the fitted dose curve; in most records, active means well fitted inhibition curve with a large enough effect; inconclusive means small, poorly fitted or top-dose-only effect; inactive means no such curve, though single readings can be large or run the other way.

SMILES	HP1b chromo inh	BAZ2B inh	TDP1 inh	JMJD2A Tudor	CtBP-E1A blk	Six1-Eya2 inh
CCN(C(=O)c1cc2cc(Br)cc(OC)c2oc1=O)c1ccccc1	10.9%	-13.8%	-1.9%	-16.8%	nt	nt
CC(CCN1CCN(c2ccccn2)CC1)c1ccccc1 (stereo not drawn)	?	?	nt	25.1µM*	-10.2	-0.4
COc1cc(/C=C2\SC(=S)N(NC(=O)c3ccccc3OC)C2=O)ccc1O	25.1µM*	20µM*	nt	?	?	?
C#CCOCCOCCOCCNc1nc(N2CCN(C(=O)[C@H](CCC(=O)O)n3cc([C@@H](N)CCCCN)nn3)CC2)nc(N2CCN(C(=O)[C@H](CCCCN)n3cc([C@@H](N)CC(N)=O)nn3)CC2)n1	34.1%	nt	1.0%	50.1µM*	-16.9	-16.1
c1ccc(CNCc2ccco2)cc1	23.0%	-16.3%	3.8%	-9.8%	-1.6	3.0
C#CCOCCOCCOCCNc1nc(N2CCN(C(=O)C(Cc3cc4ccccc4[nH]3)n3cc(C(N)Cc4ccc(O)cc4)nn3)CC2)nc(N2CCN(C(=O)C(Cc3cc4ccccc4[nH]3)n3cc(C(N)Cc4ccc(O)cc4)nn3)CC2)n1 (stereo not drawn)	-36.1%	11.2µM*	9.0%	8.91µM*	-17.6	-14.3
COCCN1C(=O)C(=O)/C(=C(/O)c2ccc3c(c2)OCCO3)C1c1ccc(C(=O)OC)cc1 (stereo not drawn)	-7.8%	?	2.0%	44.7µM*	1.2	12.7
COc1ccc(OCC(O)CN2CCN(c3ccc(OC)cc3)CC2)cc1 (stereo not drawn)	2.9%	-17.1%	nt	?	-4.3	-6.9
Cn1c2c(c(=O)n(C)c1=O)C(c1ccccc1C(F)(F)F)CC(=O)N2 (stereo not drawn)	21.4%	-2.4%	0.0%	-9.6%	nt	nt
COc1cccc(OCCOCCOc2ccc(C)cc2[N+](=O)[O-])c1	142.8%	31.1%	2.7%	-10.6%[57.1 µM]	5.3	19.1
O=C(Nc1ccc(OCc2cc(=O)n3c4c(sc3n2)CCCC4)cc1)c1cccc(F)c1	23.6%	-2.6%	3.8%	-12.3%	nt	nt
CC(=O)c1cc(-c2ccccc2)n(CC(=O)NC2CCCC2)c1C	26.5%	?	3.1%	-7.7%	4.4	-1.2
CC(=O)c1sc(NC(=O)CCCOc2ccc(Cl)cc2)nc1C	28.0%	79.4µM*	-12.3%	-19.0%	-7.9	15.3
Cc1ccc(NCCCn2cnc3c(OCc4ccccc4)ncnc32)cc1C	?	nt	nt	50.1µM*	?	?
O=[N+]([O-])c1cc2c(cc1C=Nc1ccccc1)OCO2	-33.7%	?	3.8%	?	-9.9	-14.3
COc1ccccc1N1CCN(S(=O)(=O)c2ccc3c(c2)CCCN3C(C)=O)CC1	18.5%[57 µM]	-4.4%	5.5%	-17.4%	nt	nt
COc1ccc(OC)c(NC(=O)c2cc(C3CC3)nc3c2c(C)nn3-c2ccc(C)cc2)c1	-7.4%	-1.7%[57.1 µM]	1.1%	-29.4%	nt	nt
O=C(Cc1ccc(F)cc1)OCN1C(=O)c2ccccc2C1=O	46.0%	79.4µM*	4.4%	-9.0%	9.4	3.3
O=P(c1ccccc1)(c1ccccc1)c1cc(S(=O)(=O)O)ccc1O	35.5µM*	50.1µM*	nt	39.8µM*	6.7	-14.8
COc1ccc(C(=S)N2CCCCCC2)cc1	?	2.6%	3.7%	89.1µM*	-1.5	-4.9
O=C(NN1CCCCC1)c1cccc2ccccc12	24.3%	-1.0%	7.2%	-24.9%	-3.0	1.9
COc1ccc(NCc2ccc(OC)c(OC)c2)cc1	nt	?	8.7%	nt	nt	nt
Cc1nc(NC(=O)c2cc3ccccc3o2)sc1C	6.5%	56.2µM*	0.4%	-11.7%	-4.5	1.2
CC1(c2ccccc2)NC(=O)N(CC(=O)Nc2ccc([N+](=O)[O-])cc2)C1=O (stereo not drawn)	25.4%	-14.3%	-1.2%	-26.1%	-0.6	-3.9
O=C(Cc1ccc(-n2cccc2)cc1)N1CCN(c2ccccc2F)CC1	?	50.1µM*	7.7%	35.5µM*	0.2	?
SMILES	HP1b chromo inh	BAZ2B inh	TDP1 inh	JMJD2A Tudor	CtBP-E1A blk	Six1-Eya2 inh
O=[N+]([O-])c1ccccc1S(=O)(=O)N1CCN(Cc2ccc3c(c2)OCO3)CC1	15.8µM*	50.1µM*	0.0%	-27.1%[11.4 µM]	nt	-10.3
Clc1nssc1=Nc1ccccc1	35.5µM*	28.2µM*	8.6%	79.4µM*	-8.1	2.3
Cn1nc(-c2ccc(OCC(=O)Nc3cccc(C(F)(F)F)c3)cc2)c2ccccc2c1=O	15.5%	-30.7%	2.1%	-19.9%	nt	nt
O=C(CSc1nnc(-c2ccccn2)o1)Nc1ccccc1C(F)(F)F	5.4%	50.1µM*	1.0%[0.0935 µM]	-17.8%	?	?
O=C(NCCc1ccccc1)c1ccc(CSc2nc3ccncc3n2Cc2ccccc2)cc1	44.1%	-1.3%	2.5%	-5.4%	nt	nt
Cn1nnnc1SCCCNCc1cccc(OCc2ccccc2)c1	40.4%	-14.3%	-0.5%	-7.9%	nt	nt
CC1CN(C2CCN(S(=O)(=O)c3ccc4ccccc4c3)CC2)CC(C)O1 (stereo not drawn)	?	44.7µM*	2.9%	?	-1.4	-6.0
O=C(Cn1ccc2cc(S(=O)(=O)N3CCCCCC3)ccc21)NCCc1ccccc1Cl	16.2%	-5.4%	2.8%	-22.8%	nt	nt
CC(C)C(=O)NC(c1cccc([N+](=O)[O-])c1)c1ccc2cccnc2c1O (stereo not drawn)	29.1%	25.1µM*	nt	?	-1.7	-94.0*
Cc1cc(C)c2sc(N(CCCN(C)C)C(=O)c3ccc(S(=O)(=O)N4CCCc5ccccc54)cc3)nc2c1	-7.2%	11.2µM*	10.8%	39.8µM*	?	?
COc1cccc(NC(=S)N(CCCN2CCCC2)Cc2cccn2Cc2ccc(Cl)cc2)c1	?	-37.7%	6.9%	44.7µM*	-19.9	-22.4
CC1CCc2c(nc3nc[nH]n3c2=O)C1 (stereo not drawn)	31.6%	6.9%	8.0%	-11.1%	0.5	21.8
CCCOc1ccc(C2c3c(oc4ccccc4c3=O)C(=O)N2c2nc(C)c(C(=O)OCC)s2)cc1 (stereo not drawn)	47.9%	11.2%[57.1 µM]	-2.1%	-2.1%	nt	nt
COc1cccc(/C=N/Nc2nc3ccccc3n3cnnc23)c1	32.7%	-5.2%	5.4%	6.0%	?	?
CO[C@@H]1COC(=O)[C@H](COCc2ccccc2)NC(=O)C/C=C\[C@@H](C)[C@H](OC)COC(=O)[C@H](COCc2ccccc2)NC(=O)C/C=C\[C@H]1C	nt	nt	7.9%[21 µM]	nt	nt	nt
Cc1ccc2c3c(cccc13)-c1ccccc1C2=O	30.1%	9.2%	-1.1%	-11.3%	12.5	-4.8
CC(C)(C)S(=O)(=O)c1cnc(-c2ccccn2)nc1N	17.5%	79.4µM*	8.2%	?	?	?
S=c1[nH]nc(-c2ccccc2)n1/N=C/c1ccc(-c2ccccc2Cl)o1	-14.7%	-12.9%	0.0%	?	-21.1	?
NNC(=O)c1cc2c(s1)CCCCCC2	38.3%	-11.5%	4.0%	-21.8%	-6.6	12.6
Cc1ccc(C)c(NC(=O)CCN2C(=O)c3ccccc3Sc3ncccc32)c1	11.5%	-12.0%	0.0%	-4.8%	nt	nt
CC(=O)Nc1ccc(/C(N=Nc2ccccc2)=N/N=C(N)N)cc1	?	nt	nt	?	0.9	?
